Results from ChEMBL document CHEMBL1961873, “Compounds: GSK PKIS; Assays: Nanosyn kinase panel” (2012).

Legend:
[1] = molecular target: Ribosomal protein S6 kinase alpha-6 (Homo sapiens) (UniProt Q9UK32); settings: at 1 µM;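 note: each value is a mean inhibition of RSK4 from a GSK PKIS panel screen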
[2] = molecular target: T1, Serine/threonine-protein kinase Sgk1 (Homo sapiens) (UniProt O00141); settings: at 0.1 µM
T1 sequence (whole entry): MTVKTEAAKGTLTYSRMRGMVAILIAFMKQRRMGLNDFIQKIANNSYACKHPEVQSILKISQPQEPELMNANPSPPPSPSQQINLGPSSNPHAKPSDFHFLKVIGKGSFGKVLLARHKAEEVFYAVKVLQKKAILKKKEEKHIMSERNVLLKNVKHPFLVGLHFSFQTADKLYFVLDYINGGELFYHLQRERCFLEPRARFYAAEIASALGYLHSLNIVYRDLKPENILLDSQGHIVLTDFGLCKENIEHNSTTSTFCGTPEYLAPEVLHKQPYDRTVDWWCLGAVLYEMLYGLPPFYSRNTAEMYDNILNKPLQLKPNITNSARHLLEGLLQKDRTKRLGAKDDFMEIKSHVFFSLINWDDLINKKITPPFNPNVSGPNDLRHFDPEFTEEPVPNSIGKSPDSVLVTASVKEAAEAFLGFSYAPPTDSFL

[3] = molecular target: T1, Serine/threonine-protein kinase Sgk1 (Homo sapiens); settings: at 1 µM
[4] = molecular target: T2, Serine/threonine-protein kinase Sgk2 (Homo sapiens) (UniProt Q9HBY8); settings: at 0.1 µM
T2 sequence (whole entry): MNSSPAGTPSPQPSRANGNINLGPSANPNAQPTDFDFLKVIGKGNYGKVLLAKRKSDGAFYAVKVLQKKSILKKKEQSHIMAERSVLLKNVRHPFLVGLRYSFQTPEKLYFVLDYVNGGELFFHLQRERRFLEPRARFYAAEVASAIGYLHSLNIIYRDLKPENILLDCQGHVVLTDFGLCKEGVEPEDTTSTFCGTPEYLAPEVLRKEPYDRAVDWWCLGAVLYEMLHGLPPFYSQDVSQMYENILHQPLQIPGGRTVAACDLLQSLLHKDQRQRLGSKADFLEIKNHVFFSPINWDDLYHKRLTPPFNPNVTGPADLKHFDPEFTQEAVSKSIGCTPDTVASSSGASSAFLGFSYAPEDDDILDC

[5] = molecular target: T2, Serine/threonine-protein kinase Sgk2 (Homo sapiens); settings: at 1 µM
[6] = molecular target: T3, Serine/threonine-protein kinase Sgk3 (Homo sapiens) (UniProt Q96BR1); settings: at 0.1 µM
T3 sequence (whole entry): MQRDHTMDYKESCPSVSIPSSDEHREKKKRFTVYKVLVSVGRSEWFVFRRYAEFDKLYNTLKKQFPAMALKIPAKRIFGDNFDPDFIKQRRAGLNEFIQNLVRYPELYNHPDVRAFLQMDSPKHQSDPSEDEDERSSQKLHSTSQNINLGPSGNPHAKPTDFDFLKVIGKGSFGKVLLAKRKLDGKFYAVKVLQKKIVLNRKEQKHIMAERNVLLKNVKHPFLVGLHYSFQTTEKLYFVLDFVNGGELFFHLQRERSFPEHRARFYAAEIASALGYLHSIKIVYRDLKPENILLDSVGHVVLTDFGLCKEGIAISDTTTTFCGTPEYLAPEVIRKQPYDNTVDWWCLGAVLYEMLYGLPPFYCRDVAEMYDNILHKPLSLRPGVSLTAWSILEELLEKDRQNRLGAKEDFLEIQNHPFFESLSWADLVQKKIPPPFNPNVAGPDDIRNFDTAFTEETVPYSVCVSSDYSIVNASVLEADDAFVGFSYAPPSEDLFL

[7] = molecular target: T3, Serine/threonine-protein kinase Sgk3 (Homo sapiens); settings: at 1 µM
[8] = molecular target: 5'-AMP-activated protein kinase catalytic subunit alpha-1 (Homo sapiens) (UniProt Q13131); settings: at 0.1 µM
5'-AMP-activated protein kinase catalytic subunit alpha-1 (Homo sapiens), sequence (Q13131 whole entry, looked up): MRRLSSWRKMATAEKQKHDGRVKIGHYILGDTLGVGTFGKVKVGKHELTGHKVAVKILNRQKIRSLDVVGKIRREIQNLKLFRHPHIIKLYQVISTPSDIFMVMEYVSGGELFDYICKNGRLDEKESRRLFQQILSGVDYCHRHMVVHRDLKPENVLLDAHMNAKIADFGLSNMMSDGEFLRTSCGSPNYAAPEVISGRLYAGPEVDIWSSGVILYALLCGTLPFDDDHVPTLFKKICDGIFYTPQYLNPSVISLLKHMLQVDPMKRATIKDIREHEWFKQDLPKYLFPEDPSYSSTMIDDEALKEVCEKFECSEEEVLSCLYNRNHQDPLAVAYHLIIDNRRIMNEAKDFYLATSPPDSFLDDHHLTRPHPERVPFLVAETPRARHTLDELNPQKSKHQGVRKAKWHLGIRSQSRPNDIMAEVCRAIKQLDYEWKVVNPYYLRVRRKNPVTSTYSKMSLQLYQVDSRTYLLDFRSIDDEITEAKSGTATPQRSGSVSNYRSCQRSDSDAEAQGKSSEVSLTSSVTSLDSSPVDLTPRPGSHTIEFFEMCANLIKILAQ

[9] = molecular target: 5'-AMP-activated protein kinase catalytic subunit alpha-1 (Homo sapiens) (UniProt Q13131); settings: at 1 µM
[10] = molecular target: 5'-AMP-activated protein kinase catalytic subunit alpha-2 (Homo sapiens) (UniProt P54646); settings: at 0.1 µM
5'-AMP-activated protein kinase catalytic subunit alpha-2 (Homo sapiens), sequence (P54646 whole entry, looked up): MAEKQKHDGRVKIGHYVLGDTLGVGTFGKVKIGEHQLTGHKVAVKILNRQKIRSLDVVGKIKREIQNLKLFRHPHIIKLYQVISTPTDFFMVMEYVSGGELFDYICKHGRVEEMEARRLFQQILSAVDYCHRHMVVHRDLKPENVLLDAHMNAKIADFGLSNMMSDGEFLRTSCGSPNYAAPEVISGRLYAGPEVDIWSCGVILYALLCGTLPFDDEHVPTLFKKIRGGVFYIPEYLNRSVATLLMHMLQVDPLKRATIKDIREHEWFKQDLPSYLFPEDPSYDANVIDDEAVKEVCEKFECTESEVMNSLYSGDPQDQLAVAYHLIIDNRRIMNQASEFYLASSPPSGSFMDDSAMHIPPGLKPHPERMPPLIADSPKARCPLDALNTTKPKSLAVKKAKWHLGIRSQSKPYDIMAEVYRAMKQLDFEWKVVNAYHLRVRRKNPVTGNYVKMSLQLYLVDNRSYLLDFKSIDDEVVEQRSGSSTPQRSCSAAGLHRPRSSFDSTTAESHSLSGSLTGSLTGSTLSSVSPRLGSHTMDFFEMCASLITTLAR

[11] = molecular target: 5'-AMP-activated protein kinase catalytic subunit alpha-2 (Homo sapiens) (UniProt P54646); settings: at 1 µM
[12] = molecular target: T4, NUAK family SNF1-like kinase 1 (Homo sapiens) (UniProt O60285); settings: at 0.1 µM
T4 sequence (whole entry): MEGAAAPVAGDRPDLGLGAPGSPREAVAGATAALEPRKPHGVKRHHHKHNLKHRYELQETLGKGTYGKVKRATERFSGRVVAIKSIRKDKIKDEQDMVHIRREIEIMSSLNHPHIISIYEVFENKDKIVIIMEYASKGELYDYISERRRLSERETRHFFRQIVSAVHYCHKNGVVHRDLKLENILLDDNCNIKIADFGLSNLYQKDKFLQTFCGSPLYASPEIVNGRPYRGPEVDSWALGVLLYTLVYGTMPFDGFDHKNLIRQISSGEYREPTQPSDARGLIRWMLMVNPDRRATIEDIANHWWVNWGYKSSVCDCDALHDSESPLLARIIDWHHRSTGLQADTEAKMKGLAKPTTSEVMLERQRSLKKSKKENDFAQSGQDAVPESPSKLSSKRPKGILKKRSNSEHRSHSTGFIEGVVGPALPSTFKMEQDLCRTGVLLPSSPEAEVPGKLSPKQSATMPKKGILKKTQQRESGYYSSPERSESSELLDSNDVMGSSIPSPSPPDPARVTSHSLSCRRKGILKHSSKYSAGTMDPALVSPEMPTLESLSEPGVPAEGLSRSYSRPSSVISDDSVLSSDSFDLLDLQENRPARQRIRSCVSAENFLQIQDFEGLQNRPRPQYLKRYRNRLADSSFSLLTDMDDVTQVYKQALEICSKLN

[13] = molecular target: T4, NUAK family SNF1-like kinase 1 (Homo sapiens); settings: at 1 µM
[14] = molecular target: T5, Serine/threonine-protein kinase BRSK1 (Homo sapiens) (UniProt Q8TDC3); settings: at 0.1 µM
T5 sequence (whole entry): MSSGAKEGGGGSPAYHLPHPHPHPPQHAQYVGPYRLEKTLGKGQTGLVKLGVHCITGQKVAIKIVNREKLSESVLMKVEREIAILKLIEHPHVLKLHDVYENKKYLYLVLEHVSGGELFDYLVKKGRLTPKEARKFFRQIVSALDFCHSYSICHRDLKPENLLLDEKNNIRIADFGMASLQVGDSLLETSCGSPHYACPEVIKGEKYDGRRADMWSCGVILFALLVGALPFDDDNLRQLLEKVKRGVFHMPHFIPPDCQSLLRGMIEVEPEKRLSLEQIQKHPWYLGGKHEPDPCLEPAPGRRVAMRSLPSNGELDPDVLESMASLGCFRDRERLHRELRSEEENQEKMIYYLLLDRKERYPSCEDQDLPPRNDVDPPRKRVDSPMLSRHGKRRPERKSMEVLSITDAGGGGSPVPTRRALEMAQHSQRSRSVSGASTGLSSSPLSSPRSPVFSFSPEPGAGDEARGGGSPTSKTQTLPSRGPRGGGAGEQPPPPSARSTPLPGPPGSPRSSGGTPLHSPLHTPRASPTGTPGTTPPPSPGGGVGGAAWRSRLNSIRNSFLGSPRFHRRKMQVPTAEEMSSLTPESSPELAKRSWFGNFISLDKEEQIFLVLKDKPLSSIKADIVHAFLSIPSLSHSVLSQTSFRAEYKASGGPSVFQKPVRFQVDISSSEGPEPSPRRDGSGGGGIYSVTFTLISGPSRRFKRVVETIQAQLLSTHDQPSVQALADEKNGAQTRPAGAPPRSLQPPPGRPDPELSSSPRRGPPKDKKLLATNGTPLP

[15] = molecular target: T5, Serine/threonine-protein kinase BRSK1 (Homo sapiens); settings: at 1 µM
[16] = molecular target: T6, Serine/threonine-protein kinase BRSK2 (Homo sapiens) (UniProt Q8IWQ3); settings: at 0.1 µM
T6 sequence (whole entry): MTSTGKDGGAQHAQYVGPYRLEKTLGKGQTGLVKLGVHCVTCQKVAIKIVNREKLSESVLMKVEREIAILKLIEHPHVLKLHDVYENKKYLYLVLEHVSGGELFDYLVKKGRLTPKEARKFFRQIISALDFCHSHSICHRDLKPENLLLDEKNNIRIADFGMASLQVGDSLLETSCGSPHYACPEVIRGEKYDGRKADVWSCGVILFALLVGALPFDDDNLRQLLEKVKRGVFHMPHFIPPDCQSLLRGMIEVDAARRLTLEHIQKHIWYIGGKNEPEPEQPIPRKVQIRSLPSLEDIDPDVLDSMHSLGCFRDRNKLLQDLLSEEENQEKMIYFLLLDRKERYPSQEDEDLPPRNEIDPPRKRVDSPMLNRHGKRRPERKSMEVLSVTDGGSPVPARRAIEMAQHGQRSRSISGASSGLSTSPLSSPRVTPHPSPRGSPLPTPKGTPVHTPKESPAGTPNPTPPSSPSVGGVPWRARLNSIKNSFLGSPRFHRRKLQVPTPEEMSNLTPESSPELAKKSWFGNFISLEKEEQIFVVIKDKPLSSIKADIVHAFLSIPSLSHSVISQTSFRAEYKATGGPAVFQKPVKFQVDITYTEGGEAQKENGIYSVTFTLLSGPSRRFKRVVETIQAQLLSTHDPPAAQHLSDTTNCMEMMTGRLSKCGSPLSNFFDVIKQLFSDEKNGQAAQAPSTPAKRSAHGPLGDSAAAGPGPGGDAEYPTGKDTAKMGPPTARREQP

[17] = molecular target: T6, Serine/threonine-protein kinase BRSK2 (Homo sapiens); settings: at 1 µM
[18] = molecular target: Calcium/calmodulin-dependent protein kinase type 1D (Homo sapiens) (UniProt Q8IU85); settings: at 0.1 µM
Calcium/calmodulin-dependent protein kinase type 1D (Homo sapiens), sequence (Q8IU85 whole entry, looked up): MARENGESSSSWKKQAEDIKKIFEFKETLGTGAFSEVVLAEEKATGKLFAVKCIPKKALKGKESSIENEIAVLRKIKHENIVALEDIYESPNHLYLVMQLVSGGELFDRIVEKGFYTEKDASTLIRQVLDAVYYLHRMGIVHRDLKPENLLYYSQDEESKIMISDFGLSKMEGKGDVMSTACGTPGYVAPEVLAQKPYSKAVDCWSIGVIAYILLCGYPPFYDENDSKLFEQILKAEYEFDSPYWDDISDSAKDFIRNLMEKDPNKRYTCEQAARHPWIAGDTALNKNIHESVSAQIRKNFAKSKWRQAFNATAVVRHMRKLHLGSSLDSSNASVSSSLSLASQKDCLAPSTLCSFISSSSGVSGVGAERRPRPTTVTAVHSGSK

[19] = molecular target: Calcium/calmodulin-dependent protein kinase type 1D (Homo sapiens) (UniProt Q8IU85); settings: at 1 µM
[20] = molecular target: Calcium/calmodulin-dependent protein kinase type II subunit alpha (Homo sapiens) (UniProt Q9UQM7); settings: at 0.1 µM;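 note: reported values are averages (mean inhibition of CAMK2A)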
Calcium/calmodulin-dependent protein kinase type II subunit alpha (Homo sapiens), sequence (Q9UQM7 whole entry): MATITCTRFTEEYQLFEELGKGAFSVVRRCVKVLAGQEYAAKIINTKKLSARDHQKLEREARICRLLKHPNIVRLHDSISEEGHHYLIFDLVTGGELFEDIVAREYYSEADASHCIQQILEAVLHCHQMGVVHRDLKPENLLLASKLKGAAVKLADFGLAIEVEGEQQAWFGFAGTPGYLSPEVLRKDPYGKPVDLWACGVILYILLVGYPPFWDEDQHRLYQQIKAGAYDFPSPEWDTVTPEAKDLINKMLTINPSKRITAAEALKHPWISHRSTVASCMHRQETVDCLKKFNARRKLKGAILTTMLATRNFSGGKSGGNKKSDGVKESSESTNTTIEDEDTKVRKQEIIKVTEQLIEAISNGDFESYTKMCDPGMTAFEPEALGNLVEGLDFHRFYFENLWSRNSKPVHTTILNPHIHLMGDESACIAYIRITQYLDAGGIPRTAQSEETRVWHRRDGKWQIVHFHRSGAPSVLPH

Ribosomal protein S6 kinase alpha-6 (Homo sapiens), sequence (Q9UK32 whole entry): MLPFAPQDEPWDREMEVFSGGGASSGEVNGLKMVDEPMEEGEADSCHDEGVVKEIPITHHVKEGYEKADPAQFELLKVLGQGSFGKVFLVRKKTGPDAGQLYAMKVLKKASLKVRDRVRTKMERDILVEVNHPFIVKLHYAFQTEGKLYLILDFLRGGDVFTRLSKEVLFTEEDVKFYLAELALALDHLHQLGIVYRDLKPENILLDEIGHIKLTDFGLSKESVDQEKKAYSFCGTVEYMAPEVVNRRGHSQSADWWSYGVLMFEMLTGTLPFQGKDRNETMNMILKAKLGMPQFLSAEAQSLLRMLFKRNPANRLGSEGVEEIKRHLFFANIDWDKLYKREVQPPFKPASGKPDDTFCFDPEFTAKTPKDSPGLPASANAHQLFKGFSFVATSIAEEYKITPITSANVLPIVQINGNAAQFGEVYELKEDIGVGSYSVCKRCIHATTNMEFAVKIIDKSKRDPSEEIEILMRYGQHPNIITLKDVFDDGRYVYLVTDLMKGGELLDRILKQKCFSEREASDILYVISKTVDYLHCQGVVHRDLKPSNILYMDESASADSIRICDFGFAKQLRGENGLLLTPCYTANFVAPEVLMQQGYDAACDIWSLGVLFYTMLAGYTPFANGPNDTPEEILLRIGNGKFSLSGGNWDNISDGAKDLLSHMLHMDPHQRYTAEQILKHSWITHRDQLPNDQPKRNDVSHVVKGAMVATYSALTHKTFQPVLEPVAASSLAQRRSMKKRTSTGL

Compound	inhibition [1] [%]	inhibition [2] [%]	inhibition [3] [%]	inhibition [4] [%]	inhibition [5] [%]	inhibition [6] [%]	inhibition [7] [%]	inhibition [8] [%]	inhibition [9] [%]	inhibition [10] [%]	inhibition [11] [%]	inhibition [12] [%]	inhibition [13] [%]	inhibition [14] [%]	inhibition [15] [%]	inhibition [16] [%]	inhibition [17] [%]	inhibition [18] [%]	inhibition [19] [%]	inhibition [20] [%]
NC(=O)c1ccc(-c2nc(-c3ccccn3)c(-c3ccc4c(c3)OCO4)[nH]2)cc1	1.4	1.94	3.63	1.68	8.98	1.19	4.38	2.69	2.55	0.83	2.23	0.4	1.15	-0.32	-0.03	0.53	1.06	0.53	0.23	1.86
CCn1c(-c2nonc2N)nc2c(C#CC(C)(C)O)nc(CN3CCCC3)cc21	0.64	-0.45	0.58	0.87	-0.61	0.78	0.63	2.98	3.34	2.04	6.62	-8.68	2.69	0.47	2.17	1.38	3.23	1.23	2.08	-0.97
